This is part of a sample that, as a whole, favours compounds with a hit. Of some 83,000 tested, about 20% had one in any assay.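 Activity criterion: percent growth below 10, measured after cells in 96-well plates were exposed to a single compound concentration for 48 hours.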 A number with no mark means an inactive call. The source made the active and inactive calls.
The compounds below were run on UACC-62 melanoma (assay: NCI-60 one-dose screen, 48 h (100 = growth as untreated, 0 = no growth, -100 = all killed)). Settings: 10 µM unless noted.
In the case of `S=c1sc2c(Cl)nc(-c3cccnc3)nc2n1-c1ccccc1`, the growth is reported as -10.2% (active). In the case of `C=C(C)[C@@H]1CC[C@]2(CO)CC[C@]3(C)[C@H](CC[C@@H]4[C@@]5(C)CC[C@H](NCO)C(C)(C)[C@@H]5CC[C@]43C)[C@@H]12`, the growth is reported as 83.6%. For `CN(C)Cc1ccc(O)c(C(=O)O)c1`, the growth was 104%. Compound `CCCn1cc2c(=O)nc3sc(Cc4ccccc4)c(C)n3c2n1` has a growth of 95%. Work on `CN(/C(N)=N/N=C/c1c2ccccc2cc2ccccc12)C1CCCCC1` yielded a growth of 47.6%. With `CC(=O)n1nc(C(=O)OC(C)(C)c2ccccc2)c2ccccc21` the growth was 93%. `CS(=O)(=O)c1ccc(-c2cnn3ccc(-c4cccc(S(=O)(=O)C5CC5)c4)nc23)cc1` showed a growth of 53.3%. Work on `COc1ccc(/C=C(\C#N)n2nnc3ccc(Cl)cc32)cc1` yielded a growth of 62.3%. For `Oc1c(Br)cc(Br)c2ccc(Cn3cc(-c4ccc(C(F)(F)F)cc4)nn3)nc12`, the growth was 67.8%. For `Cc1sc2nc(NCCc3c[nH]c4ccc(Cl)cc34)[nH]c(=O)c2c1C`, the growth was 42.3%. `CCN1C(=S)N(c2ccccc2)C2NC(=S)N(/N=C/C=C/c3ccccc3OC)C21` (centres undefined) was tested, and the growth was 25.7%. In the case of `CCN(C)S(=O)(=O)Nc1cccc(Nc2ncnc3cc(NC(=O)CCl)ccc23)c1Cl`, the growth is reported as -22.5% (active). Work on `Cn1c(I)c(C#CCO[Si](C)(C)C(C)(C)C)c(=O)[nH]c1=O` yielded a growth of 101%. `Nc1[nH]n2cc(-c3ccccc3)nc2c1N=Nc1ccc(S(N)(=O)=O)cc1` was tested, and the growth was 31.3%.

— PubChem BioAssay (NCI)
